p53ts 32C tox: qHTS Screen for Compounds that Selectively Target Cancer Cells with p53 Mutations: Cytotoxicity of p53ts Cells at the Permissive Temperature; AID 924, 2007; H1299-p53A138V at 32C, ATP luminescence viability, 24 h; Potency, µM (highest dose often 46.1 µM), without a hit: at the highest dose activity change, negative = cytotoxicity, most hits filed as cytotoxic; hit rate 0.93% among 130,000;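 also: potency is read from the fitted curve at half-maximal effect; 0% = DMSO and -100% = full killing by reference compound; nearly all actives have a fitted effect of over 55% in size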
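H1299-p53 A138V cells (temperature-sensitive p53) exposed 24 h to up to 46 uM compound at 32C, where p53 is wild-type in conformation. Viability read as ATP luminescence and normalised to DMSO and 100 uM tamoxifen. AC50 fitted with the Hill equation.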
p53ts 39C tox: qHTS Screen for Compounds that Selectively Target Cancer Cells with p53 Mutations: Cytotoxicity of p53ts Cells at the Nonpermissive Temperature; H1299-p53A138V viability at 39C, ATP luminescence, 24 h; Potency, µM (titrated, usually from 46.1 µM), without a hit: at the highest dose activity change, negative = cell killing, usual class: cytotoxic; hit rate 1.5% among 130,000; also: potency is read from the fitted curve at half-maximal effect; % is scaled to controls: 0 for no effect and ±100 for the full control effect; nearly all actives have a fitted effect of over 55% in size
Epigenetic mod: qHTS Assay for Epigenetic Modulators; mouse C127i GFP locus derepression, cytometry, 30 h; Potency, µM (doses to about 46.1 µM), for inactives: at the top dose GFP derepression (activation); hit rate 0.09% among 68,000; AID 597, 2007; also: % of control where 0% means no effect
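Derepression screen: silenced CMV-GFP reporter in murine C127i cells, 30 h compound incubation at 37 C, washed cells imaged by laser-scanning cytometer to enumerate GFP-expressing objects of 20 to 120 um.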
Peg3 imprint: qHTS Assay for Compounds that Induce Erasure of Genomic Imprints; Potency, µM (doses to about 60.7 µM), without a hit: at the highest dose activity change, positive = activation, most hits filed as activators; AID 1948, 2009; mouse ES Peg3-LacZ reporter, beta-gal luminescence, 40 h; hit rate 0.02% among 110,000; also: potency is read from the fitted curve at half-maximal effect
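Readout: BetaGlo luminescence (5 min, room temp) for LacZ from the normally silent maternal Peg3 allele in female Peg3LacZ-Neo ES cells. Cells 300/well, 40 h, 37C, 5% CO2. Data normalized per plate to negative controls.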
HBB splice mod: qHTS Assay for Modulators of Hemoglobin Beta Chain Splicing; HBB splicing reporter cell assay, activation; EGFP reporter with mutant IVS2-654 intron; response scale: normalised to 500 nM splice-correcting PNA; Potency, µM (series often up to 46.1 µM), without a hit: at the highest dose activation, actives largely listed as activators; hit rate 0.06% among 65,000; also: potency is read from the fitted curve at half-maximal effect; 0% is about no effect
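Compounds were applied for 2 days to HeLa EGFP-654 cells, 500/well in Optimem with 2% FCS. The reporter's EGFP is disrupted by mis-splicing of beta-globin intron IVS2-654. Readout: summed well GFP fluorescence from 488 nm laser scanning; reference was 500 nM antisense […] 654 PNA.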
Ub-GFP proteasome: Ubiquitin-GFP Assay | Ubiquitin-GFP reporter cells, proteasome inhibition, GFP fluorescence; response scale: untreated = 0%, 10 µM MG-132 = 100% | Potency, µM (doses to about 45.9 µM), without a hit: at the highest dose activation (GFP accumulation), usual class: activators | 67,000 tested, under 10 active | AID 526, 2006; active = well fitted activation curve with a large enough effect, not every such curve was filed as active; inconclusive = small, poorly fitted or top-dose-only effect, or another doubt; inactive = no such curve, though single readings can be large or run the other way; also: potency is read from the fitted curve at half-maximal effect
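U2OS cells stably expressing ubiquitin(G76V)-GFP, seeded overnight in 0.5% FBS medium, were exposed to compounds (qHTS, 46 uM to 2.9 nM) for 4 hr at 37 °C. GFP-positive cells were counted by laser cytometry (488 ex/515 em), normalized between basal and 10 uM MG-132.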
The depositor's hits bear a star; ? = inconclusive; / = not tested or not shown; ! = not confirmed by another sample; [ ] = dose if it differs, or a comment. Hits are enriched below; roughly 1.6% of the tested compounds scored in any of these assays. Unless noted, calls follow the shape of the dose curve; as a rule, active = well fitted curve in the direction sought with a large enough effect; inconclusive = small, poorly fitted or top-dose-only effect, or another doubt; inactive = no such curve, though single readings can be large; an effect the other way counts as inactive or inconclusive.

SMILES	p53ts 32C tox	p53ts 39C tox	Epigenetic mod	Peg3 imprint	HBB splice mod	Ub-GFP proteasome
CC(C)(C)CC(C)(C)c1ccc(O)c(C[N+](C)(C)[O-])c1	-5.5%[9.22 µM]	-5.1%[9.22 µM]	-1.2%[9.22 µM]	-17.5%[10.9 µM]	-0.2%[9.22 µM]	-4.9%[9.17 µM]
CCN(CC)CCNC(=O)c1cc2c(-c3ccc(Cl)cc3)nn(C)c2s1	-13.1%	-19.0%	/	-29.0%	-0.5%	-8.1%
CCOc1cccc(NC(=O)C2CC(=O)N(C)C(=Nc3cccc(OC)c3)S2)c1 (stereo not given)	?	12.6µM*	/	-16.6%[10.9 µM]	/	/
NS(=O)(=O)c1ccc(N=Nc2nc3[nH]cnc(=S)c3[nH]2)cc1	-28.6%[9.22 µM]	-21.7%[9.22 µM]	-3.4%[9.22 µM]	5.1%[10.9 µM]	3.98µM*	0.0%[9.17 µM]
Cc1ccc2c(=O)c(C(=O)c3cccc(Cl)c3)cn(CC(=O)Nc3ccc4c(c3)OCCO4)c2n1	0.2%	-18.1%	/	-0.5%[10.9 µM]	/	/
CCc1ccc2nc(N3CCN(C(=O)c4ccco4)CC3)sc2c1	7.0%	?	/	-7.3%[10.9 µM]	/	/
CCCCN(CC)CCCNC(=O)C1CCN(c2nc3ccc(CC)cc3s2)CC1	12.6µM*	20µM*	/	10.2%[10.9 µM]	/	/
CCOc1ccc(C(=O)Nc2ccc3c(c2)OCCO3)cc1Br	?	10µM*	/	-12.7%[10.9 µM]	/	/
Cc1c(C(=O)O)nnn1-c1ccccc1	-0.6%	11.0%	2.3%	2.4%	-0.1%[57.5 µM]	2.0%
COc1ccccc1CNc1nc(-c2ccccc2CN(C)C)nc2ccccc12	-7.6%	15.8µM*	5.7%[9.22 µM]	-19.1%	-0.9%	-3.3%
Cc1onc(-c2c(Cl)cccc2Cl)c1C(=O)NC(=S)Nc1sc2c(c1C(N)=O)CCC(C)C2 (stereo not given)	21.3%	4.0%	/	/	/	/
CCc1nn2c(=O)cc(COC(=O)c3cccc(NC(=O)c4ccccc4Cl)c3)nc2s1	-1.2%	-5.0%	/	-19.5%[10.9 µM]	/	/
Cc1ccc(CNC(=O)Cn2ncc3c(C)n(Cc4ccc(Cl)cc4)c(C)c3c2=O)cc1	-14.6%	15.8µM*	/	-8.9%[10.9 µM]	/	/
CCOC(=O)CCSc1nc2c(c(C(F)(F)F)c1C#N)CCC2	-5.4%	-1.3%	0.0%	-9.6%	-0.6%	0.0%
COc1ccc(-c2cc(C(=O)NCCc3ccccc3)c3c(-c4ccc(Cl)cc4)[nH]nc3n2)cc1	12.6µM*	12.6µM*	/	-27.2%[10.9 µM]	/	/
COC(=O)c1c(NC(=O)CN2CCN(c3ccccc3Cl)CC2)sc(C)c1C	/	13.0%	/	/	/	/
COc1ccc(CNC(=O)CN(c2cccc(OC)c2)S(C)(=O)=O)cc1	-6.3%	1.9%	-1.3%	-3.0%	/	0.0%
COc1ccccc1-c1nnc(SCC(=O)Nc2ccccc2F)o1	-19.4%	-1.3%	/	-43.1%[10.9 µM]	/	/
COc1ccc(-c2cc(C(=O)NCCc3ccccc3)c3c(-c4ccccc4)[nH]nc3n2)cc1	?	12.6µM*	/	-4.9%[10.9 µM]	/	/
COC(=O)c1ccc(COc2ccc3c(C)c(C)c(=O)oc3c2)o1	-13.9%	-8.6%	0.0%	-87.2%	-4.3%[0.0738 µM]	2.1%[9.17 µM]
Cc1ccc(-c2nc3ccccc3s2)cc1NC(=O)COc1ccccc1	-9.0%	-24.8%	/	-11.7%[10.9 µM]	/	/
O=C(CSc1nnc2[nH]c(=O)cc(-c3ccccc3)n12)Nc1cc(C(F)(F)F)ccc1Cl	0.631µM*	1.26µM*	/	16.4%[10.9 µM]	/	/
Cc1cccc(NC(=O)CSc2ncc(-c3ccc(Br)cc3)[nH]2)c1	?	12.6µM*	/	27.0%[10.9 µM]	/	/
CCOc1ccccc1NC(=O)CSc1nc2cc(OC)c(OC)cc2c2nc(CCn3c(C)nc4ccccc43)nn12	?	5.01µM*	/	-10.3%[10.9 µM]	/	/
Cc1nc(N2CCN(Cc3ccc4c(c3)OCO4)CC2)nc2c1C(=O)CC(c1ccco1)C2 (stereo not given)	1.9%	7.2%	-2.0%	-4.5%	2.6%[1.84 µM]	9.8%
CCOC(=O)c1ccccc1NC(=O)CSc1nc2ccccc2o1	-4.1%	-16.5%	-1.9%	-70.5%	0.2%[57.5 µM]	-4.0%
N#Cc1c(NC(=O)c2nc3ncccn3n2)sc2c1CCCCC2	12.6µM*	12.6µM*	-1.7%	-11.8%	-0.8%	5.7%
